MARV entry inh: blocks Marburg virus binding to or entry into cells; Marburg virus pseudotyped entry inhibition, cell reporter; Potency, µM (titrated, usually from 37.8 µM), without a hit: at the top dose activity change, negative = inhibition, hits mostly inhibitors; 300,000 tested, 1.8% active; calls by dose curve; tested in HEK293 cells; further: potency means the concentration at half of the fitted maximal effect; on the % scale 0 is the no-effect control and ±100 the full control effect
LASV entry inh: inhibitors of Lassa virus binding or cell entry; Potency, µM (series often up to 37.9 µM), for inactives: top-dose activity change, negative = inhibition, most hits filed as inhibitors; AID 540256; 300,000 tested, 1.2% active; Lassa virus pseudotype entry inhibition, cell reporter; calls by dose curve; tested in HEK293 cells; further: potency means the concentration at half of the fitted maximal effect; on the % scale 0 is the no-effect control and ±100 the full control effect; nearly all actives have a fitted effect of over 50% in size
AMA1 RON2 block: inhibitors of Plasmodium falciparum AMA1-RON2 interaction; AlphaScreen AMA1-biotinylated RON2 peptide binding; Potency, µM (doses to about 58.2 µM), inactives show top-dose activity change, negative = inhibition, actives largely listed as inhibitors; 360,000 tested, 0.2% active; active means well fitted inhibition curve with a large enough effect; inconclusive means small, poorly fitted or top-dose-only effect; inactive means no such curve, though single readings can be large or run the other way;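 further: potency means the concentration at half of the fitted maximal effect; 0% = vehicle wells and -100% = peptide control; nearly all actives have a fitted effect of over 45% in size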
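AMA1 (3D7) with his tag at 25 nM final met compounds first, then biotinylated RON2 peptide at 25 nM; detection used donor plus acceptor beads, 10 µg/mL apiece, read by AlphaScreen after 30 min at room temperature.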
Shiga inhibitor: blocks Shiga toxin action in Vero cells. inhibition, % at 38.7 µM. Vero cells, Shiga toxin protein synthesis inhibition reporter. 290,000 tested, 9.2% active; in the data active means inhibition mostly above about 28%, no sharp cut-off; inactive means mostly below about 43%; further: 0% is about no effect
CHX counter: counter-screen for Shiga toxin inhibitors: cycloheximide protein synthesis inhibition; 300,000 tested, 12% active; max response, %; cell reporter, cycloheximide protein synthesis inhibition counterscreen; in the data active means max response mostly above about 13%, no sharp cut-off; inactive means mostly below about 14%; further: read at 38.3 µM for the half of the compounds with a filed dose; 0% is about no effect
The depositor's hits bear a star; ? = inconclusive; nt = not tested or not shown; + = active, no number; [ ] = another dose, or the depositor's remark. This is one part of a sample in which hits are shown more often than they occur.

SMILES | MARV entry inh | LASV entry inh | AMA1 RON2 block | Shiga inhibitor | CHX counter
N#Cc1c(N)nc(SCC(=O)C23CC4CC(CC(C4)C2)C3)c(C#N)c1-c1ccc(Cl)cc1 | -5%[46.1 µM] | -24% | 4% | 13 | 2
Cc1cc(C(=O)COC(=O)c2ccc[nH]c2=O)c(C)n1C1CC1 | -17% | 2% | 18% | 58* | 27*
CCc1cccc(C)c1NC(=O)c1cn2c3c(ccc(Cl)c3c1=O)OC(C)C2 (stereo not given) | nt | 7%[46.1 µM] | nt | nt | nt
COc1ccc(OCC(=O)N2CCN(c3nnc(-c4ccc(C)cc4)c4ccccc34)CC2)cc1 | ? | ? | -27% | 23 | -2
CC(C)OC(=O)[C@@H](CC(=O)O)NCc1ccccc1 | 0% | nt | nt | nt | nt
O=S1(=O)CC(N2CCCC2)CN1Cc1cn(Cc2cccc(Cl)c2)nn1 (stereo not given) | nt | nt | -2% | nt | nt
CCCCOc1ccc(C2/C(=C(/O)c3ccc4c(c3)CC(C)O4)C(=O)C(=O)N2CCCN2CCOCC2)cc1OC (stereo not given) | -1% | 13% | 0% | 3 | 21
N#Cc1cc2c(nc1SCC(=O)Nc1ccc(Cl)cc1)C1CCN2CC1 | 0% | -8% | -4% | 74 | 23*
Cc1cc(CNC(=O)C2CCC(=O)N(Cc3cccc(C(F)(F)F)c3)C2)no1 (stereo not given) | ? | -3% | 6% | -1 | 2
Cc1noc(C)c1CSCC(=O)Nc1nc2c(F)cc(F)cc2s1 | 14% | 9% | -9% | nt | nt
COc1ccccc1NC(NC(=O)c1cccnc1)C(Cl)(Cl)Cl (stereo not given) | nt | nt | -4% | -24 | -6
CC(=O)c1sc(NC(=O)c2cnc(Cl)c(Cl)c2)nc1C | ? | nt | 11% | 84* | 14*
Cc1ccc(/C=N/NC(=O)c2ccccn2)s1 | 6.5µM* | ? | 28% | 44* | 49*
COc1cccc(Cn2c(CNS(=O)(=O)c3ccc(F)c(Cl)c3)nc3cccnc32)c1 | nt | 13%[46.1 µM] | nt | nt | nt
CSc1nnc(N2C(=O)C(O)=C(C(=O)c3ccc(C)o3)C2c2ccc(C)cc2)s1 (stereo not given) | nt | nt | 16% | 95* | 35*
C=C(C)C(=O)/C=C/C=C/c1ccccc1 | -87%[14.2 µM] | nt | nt | nt | nt
CCCCC#Cc1nc(NC)c2ncn([C@@H]3O[C@@H](CO)[C@H](O)[C@H]3O)c2n1 | 9% | nt | nt | nt | nt
CC1(C)CC(NC(=O)C2=C(C(=O)NC3CC(C)(C)NC(C)(C)C3)CCCC2)CC(C)(C)N1 | -17% | nt | nt | nt | nt
CCN(CC)CCNc1cccc2sc3ccccc3c(=O)c12 | nt | nt | -9% | nt | nt
C=CCN1CCN(C(=O)CSc2ccccc2)CC1 | nt | nt | 4% | 32* | 34*
CCOC(=O)Cc1csc(NC(=O)c2cc(C)cc(C)c2)n1 | -25%[46.1 µM] | -17%[46.1 µM] | 11% | 19 | -2
COc1ccc(OCc2nc(N)nc(Nc3ccccc3)n2)cc1 | ? | 0% | -12% | 25 | 21*
O=C(NC1CCCCC1)c1cc2ccccc2cc1O | -19% | 2% | 13% | 34* | 24*
Cc1ccc(S(=O)(=O)c2c(C)nn(C(C)(C)C)c2OC(=O)c2cccs2)cc1 | ? | 13µM* | 4% | -16 | -4
Cc1ccc(OCC(=O)Nc2nnc(C3CCCO3)s2)c(Br)c1 (stereo not given) | 14%[46.1 µM] | nt | -10% | 70* | 15
SMILES | MARV entry inh | LASV entry inh | AMA1 RON2 block | Shiga inhibitor | CHX counter
O=C(NCCc1ccccc1)c1oc2ccccc2c1COc1ccccc1 | ? | 9% | -13% | 39* | 26*
CCc1ccc(NC(=O)c2ccc(NC3=NC4CS(=O)(=O)CC4S3)cc2)cc1 (stereo not given) | nt | nt | 25% | 12 | -2
COC(=O)C1=C(C(=O)OC)[C@@H]2N(C)c3ccccc3[C@@]23CCC(=O)N(CCCOC(C)C)C3=N1 | -10%[14.2 µM] | nt | nt | nt | nt
Cc1c(C(=O)Nc2ccc(F)cc2)oc2ccc(S(=O)(=O)N3CCC4(CC3)OCCO4)cc12 | 5.8µM* | ? | 25% | 24 | -1
COc1ccc(NS(=O)(=O)c2ccc(N3CCOCC3)c(NC(=O)c3ccc(F)cc3)c2)cc1 | 3.5µM* | ? | 9% | -18 | -1
Cc1cc(C)cc(N2C(=O)NC(=O)/C(=C\c3cccn3-c3ccccc3)C2=O)c1 | ? | ? | -28% | -4 | 14*
Cc1cccc2nc(CSc3ccccc3N)cn12 | -24% | ? | -5% | nt | nt
COc1ccc(OC(=O)c2cn(C)nc2C(F)(F)F)cc1 | ? | -10% | -2% | 26 | 14
COc1ccc(OC)c(CCNc2nc3cc(OC)c(OC)cc3c3nc(-c4cccnc4)nn23)c1 | 12%[46.1 µM] | nt | nt | nt | nt
O=C(CSc1nc(N2CCCCC2)nc(N2CCCCC2)n1)c1ccccc1 | 2% | -1% | -8% | 9 | -5
CC(=O)C(C)Oc1ccc2c3c(c(=O)oc2c1)CCCC3 (stereo not given) | ? | 26% | -11% | 70 | 8
O=c1nccc(N/N=C/c2cccc(O)c2)[nH]1 | ? | -20% | 30% | 2 | 26*
Cc1ccc(CCNc2ccccc2)c[n+]1[O-] | 18% | 5% | -2% | 11 | 15*
CCc1ccc(NC(=O)CC2C(=O)N(c3cccc(C)c3)C(=O)N2CCC(C)C)cc1 (stereo not given) | nt | -8%[46.1 µM] | nt | nt | nt
C/C(=N\NC(=O)Nc1ccccc1)c1ccccc1 | ? | 23% | 0% | 32 | 20*
Cc1cc(C)c2c(CN3CCN(CCO)CC3)cc(=O)oc2c1 | -10% | -4% | 7% | 57* | 72*
CCOC(=O)c1ncc2[nH]c3cccc(OC(C)C)c3c2c1C | nt | nt | nt | 9 | 11
COCCCNC(=O)CCCCn1c(=O)c2ccccc2n(CC(=O)Nc2ccc(C)cc2C)c1=O | ? | -12%[46.1 µM] | nt | nt | nt
O=C(/C=C/c1cccc([N+](=O)[O-])c1)NCc1ccco1 | 10% | -12% | -5% | 0 | -4
CCc1ccc(N2Cc3ccccc3C2)cc1 | nt | nt | 0% | 99* | 58*
O=C(CNC(=O)c1ccc(Br)o1)NCC(=O)OCc1ccccc1 | 10% | 17% | -20% | nt | nt
Cc1nn(-c2ccc(F)cc2)c(Cl)c1/C=C(\CCC(=O)O)c1nc2ccccc2s1 | ? | -2% | -5% | -11 | -4
CN(c1cccc(NC(=O)c2ccc(Cl)c(S(=O)(=O)Nc3ccccc3)c2)c1)S(C)(=O)=O | 3.7µM* | -24% | -19% | 5 | 5
O=C(NCCn1ccc2ccccc21)c1ccc2c(c1)OCO2 | nt | nt | -3% | 64* | 40*
O=C1NC[C@@H](CCCCN2CCN(CC3CCCCC3)C(=O)C2=O)N(CCC2CCCCC2)C1=O | nt | nt | -10% | nt | nt
SMILES | MARV entry inh | LASV entry inh | AMA1 RON2 block | Shiga inhibitor | CHX counter
NC(=O)c1ccc(NC(=O)Nc2ccc3c(c2)OCO3)cc1 | nt | nt | -13% | 47* | 34*
O=C(c1cc2sccc2n1Cc1ccccc1)N1CCCc2ccccc21 | ? | -1% | -8% | 135* | 41*
CC(C)(C)OC(=O)C[C@@H]1C/C=C\C[C@H](CC(=O)N(CCO)Cc2ccccc2)C(=O)N[C@H](Cc2ccccc2)COC1=O | nt | nt | 17% | nt | nt
CCCCNC(=O)c1cc(-c2ccc(OC)cc2)on1 | ? | -9% | 30% | 194* | 52*
Cc1ccc(CSc2ncc(Cl)c(C(=O)NCCc3ccc(S(N)(=O)=O)cc3)n2)cc1 | -13%[46.1 µM] | -10%[46.1 µM] | nt | nt | nt
Cc1cc(Br)ccc1OCC(=O)NNC(=O)C(=O)Nc1ccccc1 | ? | 23% | 54% | 50* | 13
COc1cccc(CN(C)C(=O)c2ccc(COc3ccc(Cl)cc3)cc2)c1OC | 10%[46.1 µM] | -22% | 3% | 87* | 67*
